Assay [1] can be described thus: qHTS assay to identify small molecule antagonists of the retinoid acid receptor (RAR) signaling pathway - cell viability counter screen (AID 1159551). Also: nearly all actives have a fitted effect of over 35% in size. Also: potency is read from the fitted curve at half-maximal effect. As to conditions: C3RL4 cells viability, ATP luminescence (CellTiter-Glo), 6 h; series mostly up to 92.4 µM. Summed up:
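C3RL4 cells were seeded overnight at 37 C, then treated with compounds plus 1 uM (final) retinol for 6 h at 37 C. Viability was read as ATP by CellTiter-Glo luminescence after 30 min at room temperature.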
For orientation: In qHTS, concentration-response curves come from the screen itself.

A short description of assay [2]: qHTS assay to identify small molecule antagonists of the estrogen related receptor (ERR) signaling pathway - cell viability counter screen (AID 1224818).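 Also: viability measured after 17.5 h of compound exposure.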 As to conditions: ERR reporter cell line viability counter screen; series mostly up to 46.1 µM. A digest of the protocol: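 ERR reporter cells plated 6 h at 37 C/5% CO2, then compounds in DMSO pin-transferred and incubated 17.5 h at 37 C. Viability read as CellTiter-Fluor fluorescence after 30 min at 37 C.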

Assay [3] can be described thus: qHTS assay to identify small molecule antagonists of the estrogen related receptor (ERR) signaling pathway (AID 1224819; also: nearly all actives have a fitted effect of over 50% in size; also: potency is read from the fitted curve at half-maximal effect). As to conditions: ERR reporter cell line, luciferase inhibition; series mostly up to 46.1 µM. Summed up: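 ERR reporter cells were plated at 2,000 cells/well and left 6 h at 37 C/5% CO2 before pin-tool transfer of compounds in DMSO. After 18 h at 37 C, One-Glo was added and luminescence was read 30 min later at room temperature.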

Assay [4] is described as follows: qHTS assay to identify small molecule agonists of the estrogen related receptor (ERR) signaling pathway (AID 1224820). As to conditions: ERR reporter cell line, luciferase agonist mode; series mostly up to 46.1 µM. Summed up:
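ERR reporter cell line (from NTP), 2,000 cells/well, incubated 6 h before compound addition, then 18 h at 37 C. Luminescence measured 30 min after One-Glo reagent at room temperature.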

Assay [5] relates to estrogen-related receptor alpha (ERRalpha) with PGC-1alpha coactivator, human. Briefly: qHTS assay to identify small molecule antagonists of the estrogen related receptor signaling pathway with the pleiotropic PPARgamma coactivator (PGC) (AID 1224821; calls by dose curve; also: nearly all actives have a fitted effect of over 50% in size; also: potency is read from the fitted curve at half-maximal effect). As to conditions: ERR/PGC reporter cell line, luciferase, antagonist mode; series mostly up to 46.1 µM. Summed up:
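PGC/ERR reporter cell line, plated 6 h before compound addition, then exposed 18 h at 37 °C. Luciferase activity read by luminescence 30 min after One-Glo addition; decrease indicates antagonism.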

The nature of assay [6]: qHTS assay to identify small molecule antagonists of the estrogen related receptor signaling pathway with the pleiotropic PPARgamma coactivator (PGC) cell viability counter screen (AID 1224822). As to conditions: ERR/PGC reporter cell line viability counter screen; series mostly up to 46.1 µM. A digest of the protocol: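 PGC/ERR cells were seeded at 2,000 cells/well, rested 6 h at 37 C/5% CO2, then given compounds in DMSO by pin tool and incubated 17.5 h at 37 C. Viability came from CellTiter-Fluor fluorescence after 30 min.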

Assay [7] in a line: qHTS assay to identify small molecule agonists of the RXR signaling pathway - cell viability counter screen (AID 1159529).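 Also: HEK 293T cells carrying an RXR-alpha UAS beta-lactamase reporter; nearly all actives have a fitted effect of over 50% in size.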 As to conditions: RXR-alpha-bla HEK293T viability, CellTiter-Glo, 16 h; series mostly up to 76.8 µM. A digest of the protocol: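 RXR-alpha-UAS-bla HEK 293T cells in medium with 2% charcoal-stripped FBS were preincubated 5 hr, then exposed to compounds for 16 hr at 37 C. Viability was read as CellTiter-Glo luminescence after 30 min at room temperature.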

Assay [8] can be described thus: qHTS assay to identify small molecule agonists of the retinoic acid receptor (RAR) signaling pathway (AID 1159553). Also: potency is read from the fitted curve at half-maximal effect. Conditions: C3RL4 RARE luciferase reporter, agonist, 6 h; series mostly up to 73.3 µM. Summed up: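 C3RL4 cells carrying a RARE luciferase reporter were plated overnight at 37 C, then exposed to compounds in DMSO for 6 hr at 37 C and 5% CO2. Luminescence was read 30 min after luciferase reagent addition at room temperature.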

Assay [9] in a line: qHTS assay to identify small molecule antagonists of the retinoic acid receptor (RAR) signaling pathway (AID 1159552; also: nearly all actives have a fitted effect of over 50% in size; also: potency is read from the fitted curve at half-maximal effect). Conditions: C3RL4 RARE luciferase reporter, retinol-stimulated, 6 h; series mostly up to 92.4 µM. Summed up: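 RARE-luc C3RL4 cells; cpds + 1 uM (final) retinol, 6 hr, 37 C/5% CO2; luciferase reagent, 30 min RT, luminescence readout. Inhibitors of retinol-driven signal scored.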

Records with an inconclusive call do not appear. The source made the active and inactive calls. Unless noted, calls follow the shape of the dose curve; as a rule, active = well fitted curve in the direction sought with a large enough effect in the repeat runs; inconclusive = weak or mixed curves; inactive = no such curve, though single readings can be large; an effect the other way counts as inactive or inconclusive.

Regarding `O=C(CCCN1CCN(c2ccc(F)cc2)CC1)NC1c2ccccc2CSc2ccccc21` (stereo not given), the Potency result in [1] was “inactive”.
As for `CCCc1c(OCCCOc2ccc(OCC(=O)O)cc2)ccc(C(C)=O)c1O`, the result in assay [2], in assay [4] and in [6] was inactive. Also, the Potency result in assay [3] and in assay [5] was “inactive” throughout.
`COCCOC(=O)C1=C(C)NC(C)=C(C(=O)OC/C=C/c2ccccc2)C1c1cccc([N+](=O)[O-])c1` (stereo not given): the Potency result in [7], in [1] and in assay [8] was “inactive” in each case. Besides, the Potency was 11.9 µM (active) in [3] and 17.4 µM (active) in [5]. For the same compound, the compound was classed as inactive in assay [4].
As for `OCCSc1ccccc1`, the Potency entry in assay [1] is “inactive”.
`Cc1cc2nc3ccc(=[N+](C)C)cc-3sc2cc1N`: the Potency in assay [1] is 26.6 µM (active); in assay [8], 1.88 µM (active). Moreover, the Potency entry in assay [9] was “inactive”.
On to `CCCCC1C(=O)N(c2ccccc2)N(c2ccc(O)cc2)C1=O` (stereo not given), for which the Potency entry in [9] is “inactive”.
As to `Cc1cnc(C)c(C)n1`, the Potency entry in assay [1], in assay [9] and in assay [8] was “inactive” each time.
As to `COCCOC`, the Potency result in assay [7] and in assay [8] was “inactive” throughout. In assay [9], the Potency is 6.54 µM (active).
Take `C[Si](NC1CCCCC1)(NC1CCCCC1)NC1CCCCC1`: the Potency entry in [1], in assay [9] and in assay [8] was “inactive” in each case.
With `C=CCNc1nc(NCC=C)nc(N2CCN(C(c3ccc(F)cc3)c3ccc(F)cc3)CC2)n1`, the Potency entry in assay [1], in assay [9] and in [8] was “inactive” throughout.
Take `Cc1occc1C(=O)Nc1ccc(C(=O)N2CCC(F)(F)/C(=C\C(=O)N3CCC(N4CCCCC4)CC3)c3ccccc32)cc1`: the Potency entry in [1], in [9] and in [8] was “inactive” in each case.
Consider `c1cc[c]([Bi]([c]2ccccc2)[c]2ccccc2)cc1`, for which the Potency result in [1] is “inactive”.
Take `O=C(N/N=C/c1ccc([N+](=O)[O-])o1)c1ccc(O)cc1`: the Potency entry in assay [7] and in [8] was “inactive” each time.
Turning to `CCOC(=O)/C=C/C(=O)O`, the Potency result in assay [1] was “inactive”.
Regarding `C=CC(C)(C)CC(=O)OC`, the Potency entry in assay [7] and in [8] was “inactive” each time. Besides, the Potency in assay [9] was 15.4 µM (active).
On to `CCCCCC=CCC=CCCCCCCCC(=O)OCC`, for which the Potency entry in assay [1] was “inactive”.
`CC1CC(O)CC(C)(C)C1` (stereo not given): the Potency entry in [1], in assay [9] and in [8] was “inactive” each time.
Turning to `Cc1cc(S(=O)(=O)O)ccc1N=Nc1c(O)ccc2ccccc12`, the Potency entry in assay [7], in assay [9] and in assay [8] was “inactive” throughout.
For `C(=C\c1ccccc1)/CN1CCN(C(c2ccccc2)c2ccccc2)CC1`, the result in assay [2] and in [6] was inactive.
For the compound `COc1cc2c(cc1OC)-c1cc(=Nc3c(C)cc(C)cc3C)n(C)c(=O)n1CC2`, the Potency result in [1], in assay [9] and in assay [5] was “inactive” throughout. The compound was called inactive in assay [2] and in [4]. Besides, the Potency in assay [3] was 17.4 µM (active).
As for `O=C(Nc1ccccc1)Nc1ccccc1`, the Potency entry in [1] and in assay [9] was “inactive” throughout. In [8], the Potency was 2.18 µM (active).
With `CC(COc1ccc(C(C)(C)C)cc1)OS(=O)OCCCl` (stereo not given), the Potency entry in assay [7] and in assay [8] was “inactive” each time. The Potency in assay [9] was 3.88 µM (active).
Consider `C/C=C/C=C/CCCCCCCO`, for which the Potency entry in assay [7] and in assay [8] was “inactive” each time.
On to `CCOC(=O)c1ccccc1C`, for which the Potency result in [1], in assay [9] and in assay [8] was “inactive” in each case.
In the case of `CC[C@H](NC(=O)c1cc(F)ccc1NS(=O)(=O)c1cccc2cccnc12)c1ccccc1`, the Potency entry in [1], in assay [9] and in assay [8] was “inactive” each time.
Turning to `CSc1ccc(Oc2ccc(S(N)(=O)=O)cc2CN(C)C)cc1C`, in assay [1], the Potency entry was “inactive”.
On to `NC(=O)N(O)[C@@H]1COc2cc(OCc3ccccc3)ccc21`, for which the Potency result in assay [1] was “inactive”.
`COC(=O)CC(=O)C(C)(C)C`: in [1], the Potency entry was “inactive”.
On to `CC1CC(=O)NN=C1c1ccc(NCC(C)(C)NCC(O)COc2cc(Cl)ccc2C#N)cc1` (stereo not given), for which the Potency result in assay [1], in assay [9] and in assay [8] was “inactive” each time.
Consider `CNCCCC1c2ccccc2C=Cc2ccccc21`, for which the Potency result in assay [1], in assay [3] and in [5] was “inactive” throughout. Moreover, in [9], the Potency was 23.7 µM (active). Further, the compound was classed as inactive in assay [2] and in [4].
